Bioassay records deposited in PubChem BioAssay by Broad Institute.
BL2 CD40 inh – inhibitors of CD40-induced NF-kB signaling, primary screen, BL2 cells, luciferase reporter, single point; CD40L-induced, 4 h; inhibition, % at 10 µM; 83,000 tested, 0.94% active;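 active means mean inhibition of at least 50% with a set share of replicates also reaching that level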;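 further: 0% = neutral control wells and 100% = IKK inhibitor VII at 50 µM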
* = called active by the depositor; ! = a repeat was not active; [ ] = dose if it differs, or a comment. Many of the other results were omitted from the sample, so hits are more common in it than they were.

O=C(C1CCCC1)N1CC(=O)N2[C@@H](CO)[C@@H](c3ccc(C#CCc4ccccc4)cc3)[C@@H]2C1 was read as BL2 CD40 inh 55*.
For CO[C@H]1CN(C)C(=O)c2cc(NC(=O)c3nc4ccccc4s3)ccc2OC[C@H](C)N(Cc2cccnc2)C[C@H]1C the results were BL2 CD40 inh 7.
Screening CC(=O)N1[C@@H]2CN(C(=O)NC(C)C)C[C@H]1C2c1ccc(Br)cc1 (stereo not given in full) returned BL2 CD40 inh -41.
`C[C@H]1CN([C@@H](C)CO)C(=O)c2ccccc2-c2ccccc2CO[C@@H]1CN(C)Cc1ccc(Cl)c(Cl)c1` gave BL2 CD40 inh 9[25 µM].
For O=C(Cc1ccccn1)N1[C@H](CO)[C@H]2c3ccccc3NC[C@H]21 the results were BL2 CD40 inh 6[25 µM].
CCN1[C@H](C(=O)OC)[C@@H](CO)[C@@H]2Cn3c(ccc(C4=CCCCC4)c3=O)[C@@H]21 was read as BL2 CD40 inh 11[25 µM].
`COc1ccc(C[C@@H]2CCn3nncc3COC[C@@H](c3ccccc3)NC2=O)cc1` gave BL2 CD40 inh -3[25 µM].
Screening C[C@@H]1CN([C@@H](C)CO)C(=O)c2c(c3ccccc3n2C)-c2ccccc2CO[C@@H]1CN(C)C(=O)Nc1ccccc1C(F)(F)F returned BL2 CD40 inh 55*[25 µM].
For Cc1ccnc(NC(=O)c2ccc3c(c2)C(=O)N(CC2CCCO2)C3=O)c1 (stereo not given) the results were BL2 CD40 inh -73.
Screening N#Cc1cccc(-c2ccc(C3[C@@H]4CN(C(=O)C5CCOCC5)C[C@H]3N4)cc2)c1 (stereo not given in full) returned BL2 CD40 inh 0[25 µM].
CCC(=O)N1CC[C@H]2[C@H](CO)Nc3ccc(C#Cc4cccnc4)cc3[C@H]21 was read as BL2 CD40 inh -15[25 µM].
`CCc1nc(N)c(C#N)c(-c2cccc3ccccc23)c1C` gave BL2 CD40 inh 4.
C[C@H](CO)N1C[C@H](C)[C@@H](CN(C)Cc2ccc(Cl)c(Cl)c2)OCCCC[C@H](C)Oc2ccc(NS(=O)(=O)c3cccs3)cc2C1=O was read as BL2 CD40 inh 51*[25 µM].
For N#C[C@@H]1[C@H](c2ccc(-c3cncnc3)cc2)[C@H](CO)N1C(=O)Cc1ccccc1 the results were BL2 CD40 inh -13[25 µM].
`O=C(C1CCC1)N1C[C@@H]2N[C@H](C1)C2c1ccc(-c2ccncc2)cc1` (stereo not given in full) gave BL2 CD40 inh 19.
For C[C@@H](NC(=O)[C@@H]1[C@@H](CO)[C@@H]2Cn3c(cccc3=O)[C@@H]2N1CC1CCCC1)c1ccccc1 the results were BL2 CD40 inh 1.
For CCOc1ncccc1C(=O)OC(C)C(=O)Nc1ccc(Cl)cn1 (stereo not given) the results were BL2 CD40 inh 68*.
`CC(C)NC(=O)N(C)C[C@@H]1Oc2c(N)cccc2C(=O)N(C)C[C@@H]1C` gave BL2 CD40 inh 16.
`CC=Cc1ccc2n(c1=O)C[C@H]1[C@H](CO)[C@@H](C(=O)NC3CCC3)[C@@H]2N1Cc1cccnc1` (mixture of isomers) gave BL2 CD40 inh -8[25 µM].
CNC[C@H]1OCCCC[C@@H](C)Oc2ccc(NS(=O)(=O)c3ccc(F)cc3)cc2C(=O)N([C@H](C)CO)C[C@@H]1C was read as BL2 CD40 inh -23[25 µM].
For Cc1ccc2c(=O)c3ccccc3n(CCCN)c2c1C the results were BL2 CD40 inh 79*[25 µM].
Screening CCOC(=O)COc1ccc2c(=O)c(-c3ccccc3)coc2c1 returned BL2 CD40 inh -13.
O=C(C1CCOCC1)N1CC(=O)N2[C@H](CO)[C@@H](c3ccc(C#CCc4ccccc4)cc3)[C@@H]2C1 was read as BL2 CD40 inh 12[25 µM].
O=C(Nc1ccc(Cl)cc1)N1C[C@H]2[C@@H](c3ccccc31)[C@@H](CO)N2C(=O)c1cccnc1 was read as BL2 CD40 inh -8.
O=C(/C=C/c1ccccc1)c1ccccc1 was read as BL2 CD40 inh -42.
For Cc1ccc(-c2nnc(-c3ccc4c(c3)OCO4)o2)cc1 the results were BL2 CD40 inh -65.
`O=C(Nc1ccc(F)cc1)N1CC(=O)N2[C@@H](CO)[C@@H](c3ccc(C#Cc4ccc(F)cc4)cc3)[C@@H]2C1` gave BL2 CD40 inh 12.
For COCC#Cc1ccc([C@H]2[C@@H](CO)N3CCCCN(Cc4cccnc4)C[C@@H]23)cc1 the results were BL2 CD40 inh -8[25 µM].
O=C(c1ccccn1)N1C[C@H]2[C@@H](c3ccccc31)[C@H](CO)N2C(=O)C1CC1 was read as BL2 CD40 inh 2.
CC(C)OC(=O)c1cn(Cc2c(F)cccc2F)c2sc(-c3ccc(NC(=O)C(C)C)cc3)c(CN(C)Cc3ccccc3)c2c1=O was read as BL2 CD40 inh 54*[25 µM].
CN(CC(=O)Nc1ccccc1Br)C(=O)CNC(=O)c1ccc2c(c1)OCO2 was read as BL2 CD40 inh -4.
Screening COc1ccccc1N(CC(=O)N(CC(C)C)CC(C)C)S(=O)(=O)c1cccs1 returned BL2 CD40 inh 14.
N#C[C@H]1[C@@H](c2ccccc2C2=CCCC2)[C@H](CO)N1S(=O)(=O)c1cccc(F)c1 was read as BL2 CD40 inh 17[25 µM].
Screening N#Cc1cccc(-c2ccc(C3[C@@H]4CN(C(=O)C5CC5)C[C@H]3N4)cc2)c1 (stereo not given in full) returned BL2 CD40 inh 76*!.
`O=C(C[C@@H]1C[C@H]2c3cc(NC(=O)C4CCOCC4)ccc3O[C@H]2[C@H](CO)O1)NCc1ccc(Oc2ccccc2)cc1` gave BL2 CD40 inh 6[25 µM].
`N#C[C@H]1[C@H](c2ccccc2-c2ccccc2)[C@H](CO)N1C(=O)NC1CCCC1` gave BL2 CD40 inh 27[25 µM].
Screening CC(C)NC(=O)N(C)C[C@H]1Oc2c(cccc2N(C)C)C(=O)N(C)C[C@@H]1C returned BL2 CD40 inh 5.
CCOC(=O)c1nn(-c2ccc(F)cc2)c(=O)cc1OCC(=O)Nc1cccc(C)c1 was read as BL2 CD40 inh 12.
Screening C[C@H]1CN(C)C(=O)c2cccnc2O[C@H]1CN(C)C returned BL2 CD40 inh 16.
O=C1/C(=C/c2ccccc2)CN(C(=O)CCN2CCOCC2)C/C1=C\c1ccccc1 was read as BL2 CD40 inh 93*.
Cc1noc(C)c1S(=O)(=O)Nc1ccc2c(c1)CC(=O)N([C@@H](C)CO)C[C@@H](C)[C@@H](CN(C)Cc1ccc(Oc3ccccc3)cc1)O2 was read as BL2 CD40 inh 74*[25 µM].
For CC(C)NC(=O)Nc1ccc2c(c1)CC(=O)N(C)C[C@@H](C)[C@H](CN(C)C(=O)OC(C)(C)C)O2 the results were BL2 CD40 inh 0.
For C[C@H](CO)N1C[C@H](C)[C@H](CN(C)Cc2ccc(Cl)c(Cl)c2)OCc2ccccc2-c2ccccc2C1=O the results were BL2 CD40 inh 15[25 µM].
`OC(COCCC12CC3CC(CC(C3)C1)C2)CN1CCCC1` (stereo not given) gave BL2 CD40 inh 11.
`N#C[C@H]1[C@H](c2ccc(C#CC3CCCC3)cc2)[C@@H](CO)N1C(=O)Nc1ccc(F)cc1` gave BL2 CD40 inh 29.
Screening CC(C)C#Cc1ccc([C@@H]2[C@H]3CN(C(=O)NC4CCCCC4)CC(=O)N3[C@H]2CO)cc1 returned BL2 CD40 inh 4.
`O=C(/C=C/c1cccc([N+](=O)[O-])c1)OCC(=O)c1ccccc1` gave BL2 CD40 inh -5.
c1cc2c(cc1C1CCCCC1)c1c3n2CCNC3CCC1 (stereo not given) was read as BL2 CD40 inh 11[25 µM].
`Cc1cc(N)c(C)c([N+](=O)[O-])c1C` gave BL2 CD40 inh 7.
`OC(CCN1CCCCC1)c1ccc(-c2ccccc2)cc1` (stereo not given) gave BL2 CD40 inh 57*.
